Assay results reported in PubChem BioAssay AID504895 (National Center for Advancing Translational Sciences (NCATS), 2011).
Inconclusive results are not listed. Active and inactive are the calls of the source. Calls come from the whole dose curve; as a rule, active = well fitted curve in the direction sought with a large enough effect; inconclusive = small, poorly fitted or top-dose-only effect, or another doubt; inactive = no such curve, though single readings can be large or run the other way.

Target: Protein phosphatase EYA2 (Homo sapiens) (UniProt O00167)
Sequence (O00167 whole entry, looked up): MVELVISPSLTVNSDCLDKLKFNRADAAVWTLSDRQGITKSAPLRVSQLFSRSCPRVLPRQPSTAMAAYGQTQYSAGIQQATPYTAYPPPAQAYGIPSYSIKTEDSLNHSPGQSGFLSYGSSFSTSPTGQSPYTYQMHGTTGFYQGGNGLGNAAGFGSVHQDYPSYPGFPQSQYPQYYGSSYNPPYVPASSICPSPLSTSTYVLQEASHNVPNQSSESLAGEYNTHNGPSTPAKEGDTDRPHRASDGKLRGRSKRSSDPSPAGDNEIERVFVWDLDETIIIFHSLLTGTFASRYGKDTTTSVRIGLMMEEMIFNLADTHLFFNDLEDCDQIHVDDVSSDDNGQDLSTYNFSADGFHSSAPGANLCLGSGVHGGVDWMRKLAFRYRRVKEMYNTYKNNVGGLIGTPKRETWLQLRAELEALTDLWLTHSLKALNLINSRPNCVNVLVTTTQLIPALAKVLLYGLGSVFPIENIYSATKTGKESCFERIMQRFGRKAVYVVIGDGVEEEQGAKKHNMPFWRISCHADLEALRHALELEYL
Assay: Inhibitors of Eya2ED: Hit Confirmation in Primary Screen
Details: Recombinant Eya2ED, OMFP fluorescence phosphatase assay; series mostly up to 76.9 µM; activity change, negative = inhibition: at the top concentration
Outline: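 Eya2 (dispensed at 0.2 uM) was preincubated 10 min at ambient with compound in 50 mM HEPES pH 7.5, 50 mM NaCl, 5 uM MgCl2, 0.05% BSA, 1 mM DTT. OMFP (dispensed at 50 uM) was then added, and fluorescence (ex 485/em 525 nm) was read after 10 min. Retested as 12-point titrations; EGTA control.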

Activity change, negative = inhibition, inactive:
Cn1c(CNC(=O)c2ccc(Cl)cc2)nnc1SCC(=O)NC1=NCCS1 -10.6%
Cn1cccc1CC(=O)NNC(=S)NC(=O)c1ccc(F)cc1 -29.9%
COc1ccc(Cl)cc1CSc1ncn[nH]1 -42.2%
CC(C)Cc1nnc(NC(=O)c2cc3c(s2)CCC3)s1 -13%
CCOc1ccc(NC(=O)COC(=O)CN2CCCCCC2=O)cc1 15.3%
NC(=O)Nc1ccc(C(=O)OCC(=O)NC2CCCCC2)cc1 6.46%
COc1ccccc1N1C(=O)C2C3C=CC(C3)C2C1=O (stereo unspecified) -21%
N#Cc1ccccc1NC(=O)CSC1=Nc2ccccc2C2CC=NN12 (stereo unspecified) -26.1%
O=C(CSc1c2c(nc3cc(Cl)ccc13)CCCC2)NCc1ccco1 -28%
O=C(NC1CCCCC1)c1cc2nc3c(c(C(F)(F)F)n2n1)CCCC3 -7.99%
O=C(COC(=O)c1cc(Cl)ccc1Cl)NC1CCCC1 -18%
O=C(NCc1ccccn1)C1CCCN(Cc2cnn(-c3ccccc3)c2-n2cccc2)C1 (stereo unspecified) 0.326%
Cc1ccc2c(c1)CCCN2C(=O)c1cccs1 -5.45%
COc1ccc(CCN=C(C)C2=C(O)C(c3ccccc3)OC2=O)cc1OC (stereo unspecified) 1.2%
CCCOc1ccc(S(=O)(=O)N2CCN(C)CC2)c2ccccc12 -5.34%
O=C(COC(=O)c1ccccc1Nc1cccc(C(F)(F)F)c1)NCc1ccco1 -6.79%
Cc1nn(C)c(C)c1NC(=O)Nc1ccc(Cl)c(Cl)c1 -26.5%
O=C(CN1C(=O)c2ccccc2S1(=O)=O)Nc1cccc(S(=O)(=O)N2CCOCC2)c1 -7.98%
O=C(C1CCCN(Cc2ccccc2F)C1)N1CCc2ccccc2C1 (stereo unspecified) 3.27%
O=C(CCCC(=O)N(CC(=O)NC1CCCCC1)c1ccccc1F)Nc1ccccn1 -0.931%
Cc1onc(-c2ccccc2Cl)c1C(=O)OCC(=O)N1CCC(C)CC1 -4.81%
COC(=O)C1OC(OC2CC[C@]3(C)C(CC[C@@]4(C)[C@@H]3CC=C3[C@@H]5CC(C)(C)CC[C@]5(C(=O)OC5OC(CO)C(O)C(O)C5O)CC[C@]34C)C2(C)C)C(O)C(O)C1O[C@H]1OCC(O)C(O)C1O (stereo partly specified) -25.9%
N=C(N)SCc1ncccc1O 6.85%
CCOC(=O)CN(C(=O)CN1CCC(n2nnc3cc(C)ccc32)CC1)c1ccccc1 -0.334%
CC(C)(C)OC(=O)NCCCCCc1nnc(SCc2ccccc2F)o1 -47%
Cn1c(=O)c(C(=O)Nc2ncccc2O)c(O)c2ccccc21 -11.4%
